Test: HepG2 liver cancer cell viability effects, profiling panel, resazurin fluorescence, 24 h, PK04 Diversity Set (AID 1172); also: test concentration not given here
Settings: higher = more signal

Going from `CCCCC(O)C1C=CC2C(=O)N(C)C(=O)C2N1Nc1ccccc1` (stereo not given) to `CN1C(=O)C2C=CC(C(O)c3ccc(-c4ccccc4)s3)N(Nc3ccccc3)C2C1=O` (stereo not given), the z-score rises from -1.63 to -0.208.

Going from `O=C1C2C=CC(C(O)c3cccs3)N(Nc3ccccc3)C2C(=O)N1c1ccccc1` (stereo not given) to `O=C1C2C=CC(C(O)c3ccc([N+](=O)[O-])cc3)N(Nc3ccccc3)C2C(=O)N1c1ccccc1` (stereo not given), the z-score rises from -1.51 to -0.849.

Going from `COC(=O)[C@@]1(Cc2ccccc2)[C@@H]2[C@@H](CC(=O)[C@H]2CC(=O)C(=O)N(C)C)CN1C(=O)c1ccccc1` to `COCCn1c(C(=O)N2CCCC2)cc2c1C[C@H]1CN(C(=O)c3ccccc3)[C@@](Cc3ccccc3)(C(=O)OC)[C@@H]21`, the z-score falls from 0.166 to -0.171.

Compared with `CC=CC(O)C1C=CC2C(=O)N(C)C(=O)C2N1NC(=O)OC(C)(C)C` (stereo not given), `CN(C)CCCCNC(=O)[C@H]1C[C@H]2C(=O)NCC(=O)N2[C@H]1c1cccc(OCCO)c1` is higher in z-score: -1 for the first, 1.15 for the second.

Compared with `CN(C)C(=O)[C@]1(Cc2ccccc2)N=C(c2ccc(OCCCO)cc2)O[C@@H]1c1ccccc1`, `[N-]=[N+]=NCc1ccccc1C[C@]1(C(=O)N2CCOCC2)N=C(c2ccc(OCCCO)cc2)O[C@H]1c1ccccc1CN=[N+]=[N-]` is higher in z-score: 0.0784 for the first, 0.133 for the second.

Going from `C=CCC(OC(C)=O)[C@@H]1[C@@H](N(Cc2cccc3ccccc23)C(=O)c2ccc(-c3ccccc3)cc2)c2cc(OCCCO)ccc2N1C(=O)c1ccc2ccccc2n1` (stereo not given in full) to `C=CCC(OC(C)=O)[C@@H]1[C@@H](N(Cc2ccc(-c3ccccc3)cc2)C(=O)c2ccc(-c3ccccc3)cc2)c2cc(OCCCO)ccc2N1C(=O)c1ccc2ccccc2n1` (stereo not given in full), the z-score rises from -0.0049 to 1.16.

Compared with `NC(=O)NCC#Cc1ccc2c(c1)[C@]1(C(=O)N2)[C@H](C(=O)N2CCCCCCC2)[C@H]2C(=O)O[C@H](c3ccccc3)[C@H](c3ccccc3)N2[C@@H]1c1ccc(O)cc1`, `COCCOC(=O)N1C(=O)[C@@]2(c3cc(C#CC4(O)CCCCCC4)ccc31)[C@H](c1ccc(OCCO)cc1)N1[C@H](c3ccccc3)[C@H](c3ccccc3)OC(=O)[C@H]1[C@@H]2C(=O)N1CCCCCCC1` is lower in z-score: 0.0542 for the first, -0.768 for the second.

Compared with `C=CCC(OC(C)=O)[C@@H]1[C@@H](N(Cc2ccc(-c3cccc(C(F)(F)F)c3)o2)C(=O)Cc2ccc(F)cc2)c2cc(OCCCO)ccc2N1C(=O)c1ccc2ccccc2c1` (stereo not given in full), `CCOC(=O)C[C@H]1[C@H](OC(=O)c2ccc(-c3ccccc3)cc2)[C@@H](NC(=O)CC(C)C)c2cc(OCCCO)ccc2N1C(=O)Cc1ccc(OC)cc1` is lower in z-score: 0.589 for the first, -0.378 for the second.

Going from `O=C1c2ccccc2[C@@]2(Cc3ccccc3N(Cc3ccccc3)C2=O)[C@H](c2ccc(CO)cc2)N1Cc1ccccc1` to `CC(C)CNC(=O)[C@@H]1c2ccccc2C(=O)N(C2Cc3ccccc3C2)[C@H]1c1ccc(CO)cc1`, the z-score rises from -0.739 to 0.98.

Compared with `CCOC(=O)C[C@H]1[C@H](OC(=O)Cc2ccc3c(c2)OCO3)[C@@H](NC(=O)c2ccccc2)c2cc(OCCCO)ccc2N1C(=O)Cc1ccc(OC)cc1`, `C=CCNC(=O)[C@@H]1[C@H]2C(=O)O[C@H](c3ccccc3)[C@H](c3ccccc3)N2[C@H](c2ccccc2OCCO)[C@@]12C(=O)N(C(=O)OCCOC)c1ccc(C#CCCO)cc12` is lower in z-score: -0.0111 for the first, -0.301 for the second.

Compared with `C=C(COC)C(=O)CC[C@@H](OC(C)=O)c1ccc(OCCO)cc1`, `C=C(COC)/C(=C/C[C@H](OC(=O)c1ccncc1)c1ccc(OCCO)cc1)c1cc(C(=O)OC)ccc1OC` is higher in z-score: -0.487 for the first, 0.672 for the second.

Compared with `[N-]=[N+]=NCc1ccccc1C[C@]1(C(=O)O)COC(c2ccc(OCCCO)cc2)=N1`, `COCC(=C=CC[C@@H](O)c1cccc(OCCO)c1)C[C@@H](O)COCc1ccccc1` is higher in z-score: 0.24 for the first, 0.744 for the second.

Compared with `N[C@@H](Cc1ccccc1)Cn1cc(C2(O)CCCCC2)nn1`, `CC(C)[C@@H](C(=O)O)n1cc(-c2ccccc2)nn1` is lower in z-score: -0.384 for the first, -0.606 for the second.

First: Cc1ccc(F)cc1S(=O)(=O)N[C@@H]1CCN(Cc2ccc3[nH]ccc3c2)C1
Second: CCC[C@@H]1C=C(C(=O)OCC)[C@H](c2ccccc2)N1S(=O)(=O)c1ccc(C)cc1
The z-score of the first is lower: -1.14 for the first, -0.197 for the second.

First: COCCOC(=O)N1C(=O)[C@@]2(c3cc(C#CC4=CCCCC4)ccc31)[C@H](c1ccccc1OCCO)N1[C@H](c3ccccc3)[C@H](c3ccccc3)OC(=O)[C@H]1[C@@H]2C(N)=O
Second: CC1(C)OC[C@@]23C=C(Br)[C@@H](C[C@H]12)[C@@]1(CO1)C3=O
The z-score of the first is lower: -0.625 for the first, -0.0972 for the second.

— PubChem BioAssay
